# mcGAS MS inh: mouse cGAS inhibition by mass spec; 130,000 compounds, 0.18% hits; recombinant mouse cGAS, cGAMP by RapidFire MS; AID 1259397; Q8C6L5; inhibition, % at 12.5 µM;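 active means inhibition of cGAS enzyme activity at or above 60%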;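 further: enzyme stimulated by 45 bp dsDNA with ATP and GTP substrates; cGAMP share of summed cGAMP plus half ATP and half GTP signals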
# Target sequence (Q8C6L5 whole entry, looked up): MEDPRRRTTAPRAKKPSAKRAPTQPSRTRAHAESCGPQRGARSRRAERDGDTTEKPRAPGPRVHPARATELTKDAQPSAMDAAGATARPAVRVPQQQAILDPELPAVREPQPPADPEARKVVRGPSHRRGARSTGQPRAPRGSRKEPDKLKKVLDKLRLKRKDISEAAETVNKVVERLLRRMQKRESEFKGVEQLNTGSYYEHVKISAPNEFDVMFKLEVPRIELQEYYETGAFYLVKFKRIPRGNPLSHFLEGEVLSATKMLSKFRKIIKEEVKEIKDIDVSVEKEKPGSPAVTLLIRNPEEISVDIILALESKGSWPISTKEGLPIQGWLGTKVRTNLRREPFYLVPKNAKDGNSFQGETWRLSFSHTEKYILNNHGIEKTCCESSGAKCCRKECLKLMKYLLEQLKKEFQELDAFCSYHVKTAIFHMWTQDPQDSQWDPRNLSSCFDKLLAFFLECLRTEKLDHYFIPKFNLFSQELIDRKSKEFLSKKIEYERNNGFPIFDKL
# Active calls of the source: *; ! = not confirmed by another sample. This excerpt belongs to a sample that is enriched for hits.
SMILES,mcGAS MS inh
O=C(NC1(c2ccc(F)cc2)CCCC1)c1cccs1,-1.9
COc1ccc(C=Cc2sc3ccccc3[n+]2CCCS(=O)(=O)O)cc1OCc1ccccc1,-2.2
CC(CNC(=O)c1ncc(C(C)(C)C)o1)CC1(C)OCCO1 (stereo not given),3.8
Cc1noc(C)c1C(=O)Nc1cccc(OCC2CCCO2)c1 (stereo not given),-5.2
CC(=O)OC[C@H]1O[C@@H](Oc2cc(OC(C)=O)c3c(=O)cc(-c4ccc(OC(C)=O)cc4)oc3c2)[C@H](OC(C)=O)[C@@H](OC(C)=O)[C@@H]1OC(C)=O,-4.0
Cc1cc(C(=O)NNC(=O)C=Cc2ccco2)c(C)o1,66.7*
O=C(/C=C/c1ccc(Br)cc1)NCC(CO)Cc1ccsc1 (stereo not given),1.5
CCc1c(C)[nH]n(-c2nc3ccccc3[nH]2)c1=O,-1.6
O=C(Cc1ccc(C(F)(F)F)cc1)Nc1ncccc1O,-4.3
Cc1ccc(-c2cc(C)n3nc(N4CCOCC4)c(C#N)c3n2)cc1,0.2
CCOCc1cc(C(=O)NS(C)(=O)=O)ccc1OC,-3.5
COc1cccc(-c2ccc3c(c2)N(Cc2ccc(F)cc2)C(=O)C(C)S3)c1 (stereo not given),-9.9
COc1ccc(CNc2ncn[nH]2)cc1OC,-1.9
COc1ccc(C2CCCN2CC(=O)N2CCCC3CCCCC32)cc1OC (stereo not given),-2.2
Cn1nc(C(=O)Nc2nc(-c3cccc(F)c3)cs2)ccc1=O,1.0
O=C(Nc1ccc(Cl)cc1F)C1CC12CCOCC2 (stereo not given),-2.2
CCc1cccc2c(C(CC(=O)O)c3cccc(Oc4ccccc4)c3)cn(CC)c12 (stereo not given),-3.3
COc1ccc(CNCc2ccccc2Cn2cccn2)c(Cl)c1,82.9*
C#CCNC(=O)NC(C)c1ccc(C(C)C)cc1 (stereo not given),-12.7
N#CCC(=O)Nc1sc2c(c1C(N)=O)CCCC2,91.0*
Nc1nnc(SCC(=O)c2ccc([N+](=O)[O-])cc2)s1,-3.1
Nc1ccc2c(c1N)C(=O)c1ccccc1C2=O,3.9
OCCn1c(SCCc2ccccc2)nc2ccccc21,-6.0
CCN(CC)C(=S)SC(C)C(=O)NC1CC1 (stereo not given),-3.5
OCc1cn(-c2ccccc2Cl)nn1,94.0*
SMILES,mcGAS MS inh
CC(C)c1ccccc1NC(=O)C1CC1C (stereo not given),-22.7
CC(NC(=O)CN(C)CC(=O)Nc1ccc(Cl)cc1)c1ccco1 (stereo not given),9.0
O=C(Cn1c(=O)oc2cc(Cl)ccc21)N1CCN(S(=O)(=O)c2cccc(F)c2)CC1,-4.1
CS(=O)(=O)C(C#N)=Cc1ccc(F)c(Br)c1,-0.7
O=C(O)CNC(=O)CN1C(=O)CSC1=S,13.0
CC(NC(=O)C1CCN(C(C)C)CC1)c1ccc2[nH]ccc2c1 (stereo not given),-9.0
CCOC(=O)CC1(NC(=O)C2CCC(=O)N(CCN3CCOCC3)C2)CCCCC1 (stereo not given),-7.4
COc1ccc(Cc2nc3ccc(C(=O)NCCOc4cccnc4)cc3o2)cc1OC,-3.4
CCCCc1nc(CN2CCCN(Cc3nccn3C)CC2)no1,-28.2
CC(C)CCOP(=O)(c1ccc(N(C)C)cc1)C(O)c1cccnc1 (stereo not given),-3.4
CC1Sc2ccccc2N(Cc2ccccc2Cl)C1=O (stereo not given),69.3*
CC[n+]1c(-c2ccccc2)c2cc(N)ccc2c2ccc(N)cc21,97.1*!
Cc1ccc(NC(=O)c2ccc(S(N)(=O)=O)c(C)c2)cc1C,-10.6
O=C(NNC(=O)c1cc2ccccc2cc1O)c1ccc(Br)o1,-6.5
COc1ccc(Cl)cc1C(=O)Nc1cc(C2CC2)nn1-c1nc(C)cc(=O)[nH]1,-4.3
O=C(OC[C@H]1O[C@H](OC(=O)c2cc(O)c(O)c(OC(=O)c3cc(O)c(O)c(O)c3)c2)[C@H](OC(=O)c2cc(O)c(O)c(OC(=O)c3cc(O)c(O)c(O)c3)c2)[C@@H](OC(=O)c2cc(O)c(O)c(OC(=O)c3cc(O)c(O)c(O)c3)c2)[C@@H]1OC(=O)c1cc(O)c(O)c(OC(=O)c2cc(O)c(O)c(O)c2)c1)c1cc(O)c(O)c(OC(=O)c2cc(O)c(O)c(O)c2)c1,95.9*
CC(C)c1cc(C2CCN(C(=O)c3nc(C(C)C)cs3)CC2)[nH]n1,-24.9
NS(=O)(=O)c1ccc(F)c(F)c1F,3.0
CCOC(=O)C1CCN(C(=O)COc2ccc3ccccc3c2)CC1,13.5
COC(=O)c1ccc(CN2C(=O)C(C)(C)ON=C2c2ccc(C)cc2)o1,24.5
Cc1ccc(C(=O)Nc2ccc(S(=O)(=O)O)c3cc(S(=O)(=O)O)cc(S(=O)(=O)O)c23)cc1NC(=O)c1cccc(NC(=O)Nc2cccc(C(=O)Nc3cc(C(=O)Nc4ccc(S(=O)(=O)O)c5cc(S(=O)(=O)O)cc(S(=O)(=O)O)c45)ccc3C)c2)c1,93.3*
O=C1OC(/C=C/c2cccc(Cl)c2Cl)=NC/1=C\c1ccc([N+](=O)[O-])cc1,70.9*
CCc1ccc(NC(=O)C(=O)N2CCCN(C(=O)OC)CC2)cc1,-0.7
Fc1ccc(-c2nc(CSCC3CCCCO3)no2)cc1 (stereo not given),-17.4
COc1ccc(N(CC(=O)NC2CC2)S(=O)(=O)c2ccccc2[N+](=O)[O-])c(OC)c1,-6.7
SMILES,mcGAS MS inh
CCCS(=O)(=O)Nc1ccc(NC(=O)N2CCN(C)C(=O)C2)cc1,-17.1
O=C1C=C(O)c2ccccc2C1=O,11.6
Cc1cc2nc3c(=O)[nH]c(=O)nc-3n(CC(O)C(O)C(O)CO)c2cc1C (stereo not given),4.2
CCN(CCn1cccn1)Cc1nc(-c2ccccn2)no1,-4.9
C=CCNS(=O)(=O)c1nc2nc(C)c(C)c(C)n2n1,-3.0
Cc1[nH]n(-c2nc3ccccc3[nH]2)c(=O)c1C,29.2

# Screens: PubChem, Fisher Drug Discovery Resource Center
